Records with an inconclusive call do not appear. Active and inactive are the calls of the source. The call rests on the fitted dose curve; in most records, active means well fitted curve in the direction sought with a large enough effect; inconclusive means small, poorly fitted or top-dose-only effect, or another doubt; inactive means no such curve, though single readings can be large; an effect the other way counts as inactive or inconclusive.
Assays:
[1] = system: CRL-7250; assay: Cytotoxic Profiling of Annotated Libraries Using Quantitative High-Throughput Screening (AID 1296008); conditions: Five cell lines viability, CellTiter-Glo ATP luminescence, 48-72 h; max response: hits give low values; further: nearly all actives have a fitted effect of over 60% in size; on max response: on the % scale 0 is the no-effect control and ±100 the full control effect
How it was run: (§1)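 Compounds were pin-transferred onto cells and incubated 48 or 72 hr at 37 degree Celsius, 95% humidity. CellTiter-Glo was added, plates sat 10 min at room temperature, then ATP-coupled luminescence was imaged as the viability read-out.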

[2] = system: HEK293; assay: as above; conditions: Five cell lines viability, CellTiter-Glo ATP luminescence, 48-72 h; max response: hits give low values
How it was run: as §1

[3] = system: HaCat; assay: as above; conditions: Five cell lines viability, CellTiter-Glo ATP luminescence, 48-72 h; max response: hits give low values
How it was run: as §1

[4] = system: KB-3-1; assay: as above; conditions: Five cell lines viability, CellTiter-Glo ATP luminescence, 48-72 h; max response: hits give low values
How it was run: as §1

[5] = system: NIH3T3; assay: as above; conditions: Five cell lines viability, CellTiter-Glo ATP luminescence, 48-72 h; max response: hits give low values
How it was run: as §1

[6] = system: HACAT; assay: qHTS assay to identify novel small-molecules to repurpose for Merkel cell carcinoma treatment (AID 1296009); conditions: MCC and control cell lines, CellTiter-Glo viability, 72 h; at 44.8 µM (top of the series) unless noted; further: nearly all actives have a fitted effect of over 60% in size
How it was run: (§2)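 Viability readout: ATP luminescence (CellTiter-Glo) after 72 hr drug exposure at 37 degree celsius. Dose-response format was 8 points for NPC and 11 points for MIPE; data normalized to in-plate controls.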

[7] = system: HEK293T; assay: as above; conditions: MCC and control cell lines, CellTiter-Glo viability, 72 h; series mostly up to 44.8 µM
How it was run: as §2

[8] = system: NIH3T3; assay: as above; conditions: MCC and control cell lines, CellTiter-Glo viability, 72 h; at 44.8 µM (top of the series) unless noted
How it was run: as §2

[9] = system: C33A; assay: Primary qHTS to identify gynecologic anti-cancer compounds using libraries of approved drugs and bioactive compounds (AID 1345084); conditions: Gynecologic cancer cell panel viability, ATPlite luminescence, 48 h; series mostly up to 57.5 µM; further: on the % scale 0 is the no-effect control and ±100 the full control effect; nearly all actives have a fitted effect of over 55% in size
How it was run: (§3)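 Luminescence from the ATPlite ATP-monitoring reagent indicates viable cell number; lower signal means cytotoxicity. Cells received compound 16 h after seeding and were exposed for 48 h across five concentrations.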

[10] = system: CAOV3; assay: as above; conditions: Gynecologic cancer cell panel viability, ATPlite luminescence, 48 h; series mostly up to 57.5 µM
How it was run: as §3

[11] = system: CASKI; assay: as above; conditions: Gynecologic cancer cell panel viability, ATPlite luminescence, 48 h; series mostly up to 57.5 µM
How it was run: as §3

[12] = system: Es-2; assay: as above; conditions: Gynecologic cancer cell panel viability, ATPlite luminescence, 48 h; series mostly up to 57.5 µM
How it was run: as §3

[13] = system: HeLa; assay: as above; conditions: Gynecologic cancer cell panel viability, ATPlite luminescence, 48 h; series mostly up to 57.5 µM
How it was run: as §3

CC(NC(=O)CC(=O)O)c1nc2ccccc2c(=O)[nH]1 (centres undefined)
inactive: max response [1] -1.93% | outcome [2] | outcome [3] | outcome [4] | outcome [5] | outcome [6] | Potency [7] | outcome [8] | Potency [9] | Potency [10] | Potency [11] | Potency [12] | Potency [13]

CC(C)NC[C@H](O)COc1ccc(CCOCC2CC2)cc1
inactive: max response [1] -3.5% | outcome [2] | outcome [3] | outcome [4] | outcome [5] | outcome [6] | Potency [7] | outcome [8] | Potency [9] | Potency [10] | Potency [11] | Potency [12] | Potency [13]

C[C@]1(OC(=O)/C=C/c2ccccc2)C[C@H](O)[C@]2(O)C=CO[C@@H](O[C@@H]3O[C@H](CO)[C@@H](O)[C@H](O)[C@H]3O)C12 (some centres undefined)
inactive: outcome [1] | outcome [2] | outcome [3] | max response [4] 4.61% | outcome [5] | outcome [6] inactive [at 17.4 µM] | Potency [7] | outcome [8] inactive [at 17.4 µM] | Potency [9] | Potency [10] | Potency [11] | Potency [12] | Potency [13]

CNC(=O)Nc1ccc(OC)c(NC(=O)NC(=O)c2cc(F)c(F)cc2Cl)c1
inactive: max response [1] -5.98% | outcome [2] | outcome [3] | max response [4] 0.332% | outcome [5] | outcome [6] | Potency [7] | outcome [8] | Potency [9] | Potency [10] | Potency [11] | Potency [12] | Potency [13]

FC(F)(F)c1cc(C(F)(F)F)c2ccc3nc(-c4nnco4)cn3c2n1
inactive: outcome [1] | outcome [2] | outcome [3] | max response [4] -10% | outcome [5] | outcome [6] | Potency [7] | outcome [8] | Potency [9] | Potency [10] | Potency [11] | Potency [12] | Potency [13]

CC(O)C(O)/C=C/C=C/C(=O)O[C@@H]1C=C2COC(=O)[C@]2(O)[C@@]2(C)CCCC(C)(C)C12 (some centres undefined)
inactive: max response [1] 3.05% | outcome [2] | outcome [3] | max response [4] 8.55% | outcome [5] | outcome [6] inactive [at 17.4 µM] | Potency [7] | outcome [8] inactive [at 17.4 µM] | Potency [9] | Potency [10] | Potency [11] | Potency [12] | Potency [13]

CC(=O)N[C@H]1CCN(c2ccc(C3=NOC(CN[S+](=O)([O-])C(C)C)C3)cc2F)C1 (some centres undefined)
inactive: max response [1] 3.89% | outcome [2] | outcome [3] | max response [4] -0.511% | outcome [5] | outcome [6] | Potency [7] | outcome [8] | Potency [9] | Potency [10] | Potency [11] | Potency [12] | Potency [13]

COc1ccc(C(O[C@@H]2O[C@H](CO)[C@@H](O)[C@H](O)[C@H]2O)C(CO)Oc2ccc(/C=C/CO)cc2OC)cc1O (some centres undefined)
inactive: outcome [1] | outcome [2] | outcome [3] | outcome [4] | outcome [5] | outcome [6] inactive [at 17.4 µM] | Potency [7] | outcome [8] inactive [at 17.4 µM] | Potency [9] | Potency [10] | Potency [11] | Potency [12] | Potency [13]

CC(C)(C)c1cc(CN2CCN(CC(O)c3ccc(Cl)cc3)CC2)cc(C(C)(C)C)c1O (centres undefined)
inactive: max response [1] -1.02% | outcome [2] | outcome [3] | max response [4] -8.12% | outcome [5] | outcome [6] | Potency [7] | outcome [8] | Potency [9] | Potency [10] | Potency [12] | Potency [13]

COc1cc(/C=C/C(=O)OC2CC(C)=C(C(=O)O)/C2=C/CO[C@@H]2O[C@H](CO)[C@@H](O)[C@H](O)[C@H]2O)ccc1O (some centres undefined)
inactive: max response [1] 4.12% | outcome [2] | outcome [3] | outcome [4] | outcome [5] | outcome [6] inactive [at 17.4 µM] | Potency [7] | outcome [8] inactive [at 17.4 µM] | Potency [9] | Potency [10] | Potency [11] | Potency [12] | Potency [13]

CC1C(=O)CC2C3C(O)CC(C(=O)O)C12CC3(C)C (centres undefined)
inactive: outcome [1] | outcome [2] | outcome [3] | max response [4] 3.18% | outcome [5] | outcome [6] | Potency [7] | outcome [8] | Potency [9] | Potency [10] | Potency [11] | Potency [12] | Potency [13]

CC(=O)O[C@@H]1[C@H](O[C@@H]2O[C@H](CO)[C@@H](O)[C@H](O)[C@H]2O)[C@@H](O[C@@H]2O[C@@H](C)[C@H](O)[C@@H](O[C@@H]3O[C@H](CO)[C@@H](O)[C@H](O)[C@H]3O)[C@H]2O)[C@H](OC(=O)C23CCC4(C)C(=CCC5C6(C)CC(O)C(O[C@@H]7O[C@H](C(=O)O)[C@@H](O)[C@H](O)[C@H]7O)C(C)(C(=O)O)C6CCC54C)C2CC(C)(C)CC3O)O[C@@H]1C (some centres undefined)
inactive: max response [1] -7.88% | outcome [2] | outcome [3] | outcome [4] | outcome [5] | outcome [6] inactive [at 9.27 µM] | outcome [7] inactive [at 9.27 µM] | outcome [8] inactive [at 9.27 µM] | activity change, negative = cytotoxicity [9] 3.56% [at 6.55 µM] | activity change, negative = cytotoxicity [10] 14.4% [at 6.55 µM] | activity change, negative = cytotoxicity [11] 24.3% [at 6.55 µM] | activity change, negative = cytotoxicity [12] 1.96% [at 6.55 µM] | activity change, negative = cytotoxicity [13] -1.78% [at 6.55 µM]

C[C@@H]1O[C@@H](O[C@H]2[C@H](OC(C#N)c3ccc(O)cc3)O[C@H](CO)[C@@H](O)[C@@H]2O)[C@H](O)[C@H](O)[C@H]1O (some centres undefined)
inactive: max response [1] -7.05% | outcome [2] | outcome [3] | outcome [4] | outcome [5] | outcome [6] inactive [at 17.4 µM] | Potency [7] | outcome [8] inactive [at 17.4 µM] | Potency [9] | Potency [10] | Potency [11] | Potency [12] | Potency [13]

CC[C@@H](c1ccc(F)c(F)c1)n1c(C(=O)OC)c(-c2ccno2)[nH]c1=S
inactive: max response [1] -7.34% | outcome [2] | outcome [3] | max response [4] 5.04% | outcome [5] | outcome [6] | Potency [7] | outcome [8] | Potency [9] | Potency [10] | Potency [13]

From PubChem BioAssay (NCATS)
